The nature of assay [1]: binders of probe aFSTL3 on microarray, primary screen, stem cell growth factor project, biochemical, small-molecule microarray, fluorescence 635/667 (AID 1064).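 Also: measures binding of the biotinylated anti-FSTL3 antibody to printed compounds.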 The note with it: higher = more signal.
Assay [2] in a line: binders from COS7 lysate, DM2A8 probe, primary screen, torsin A project, cell lysate, small-molecule microarray, fluorescence 635/667 (AID 1065). The note with it: higher = more signal, COS7 lysate expressing mutant human TOR1A.
Assay [3] can be described thus: binders of probe aFGF2 on microarray, primary screen, stem cell growth factor project, biochemical, small-molecule microarray, fluorescence 635/667 (AID 1067).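 Also: measures binding of biotinylated aFGF2 protein to printed compounds on slides; z-score merges feature fluorescence and signal-to-noise across triplicate slides.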 Conditions: higher = more signal.
A short description of assay [4]: binders of probe aFGF10 on microarray, primary screen, stem cell growth factor project, biochemical, small-molecule microarray, fluorescence 635/667 (AID 1071).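 Also: score merges 667 nm spot intensity and signal to noise from triplicate slides.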 Conditions: higher = more signal.
Assay [5] concerns the target Neurogenic locus notch homolog protein 2 (Homo sapiens) (UniProt Q04721). Briefly: Notch2 binders on small-molecule microarrays, primary screen, biochemical, small-molecule microarray, 635 nm fluorescence, stem cell growth factors (AID 1073). Conditions: Notch2 binding, higher = more signal.
The target of assay [6] is Pro-neuregulin-1, membrane-bound isoform (Homo sapiens) (UniProt Q02297). Kind of assay: NRG1 binders on small-molecule microarrays, primary screen, psychiatric disease protein project, biochemical, small-molecule microarray, fluorescence 635/667 (AID 1075).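 Also: score combines 667 nm spot fluorescence with signal to noise.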 The note with it: NRG1 binding, 635 nm fluorescence, higher = more signal.
Pro-neuregulin-1, membrane-bound isoform (Homo sapiens), sequence (Q02297 whole entry, looked up, the tested form may be a part, canonical isoform): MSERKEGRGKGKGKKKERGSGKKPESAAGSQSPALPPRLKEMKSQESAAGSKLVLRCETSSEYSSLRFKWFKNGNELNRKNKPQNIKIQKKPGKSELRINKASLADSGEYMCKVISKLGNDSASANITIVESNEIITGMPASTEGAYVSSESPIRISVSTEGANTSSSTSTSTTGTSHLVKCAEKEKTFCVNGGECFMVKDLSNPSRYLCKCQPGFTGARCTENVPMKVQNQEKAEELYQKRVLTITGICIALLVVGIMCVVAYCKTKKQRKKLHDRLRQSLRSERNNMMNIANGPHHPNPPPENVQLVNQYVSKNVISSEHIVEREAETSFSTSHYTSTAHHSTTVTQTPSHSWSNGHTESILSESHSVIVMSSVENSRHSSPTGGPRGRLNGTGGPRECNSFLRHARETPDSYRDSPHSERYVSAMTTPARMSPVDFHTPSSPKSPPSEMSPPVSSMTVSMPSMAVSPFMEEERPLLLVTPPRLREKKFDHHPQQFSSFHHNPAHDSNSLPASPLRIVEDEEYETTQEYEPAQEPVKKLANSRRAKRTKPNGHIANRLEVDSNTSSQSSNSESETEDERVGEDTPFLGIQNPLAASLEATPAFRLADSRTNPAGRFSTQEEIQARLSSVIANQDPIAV
Assay [7] relates to Neuregulin-1 EGF-like domain. Kind of assay: binders of neuregulin-1 EGF-like domain, primary screen, biochemical, small-molecule microarray, 635 nm fluorescence (AID 1081).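 Also: binding of the protein to compounds printed on small-molecule microarray slides.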 Conditions: small-molecule microarray binding, higher = more signal.
Assay [8] is described as follows: FRG1 promoter luciferase signal modulators, primary screen, FRG1 inhibition for FSHD, cell-based, C2C12 myotubes, firefly/Renilla luciferase, luminescence (AID 1084). Conditions: higher = more signal, called active from +8 up or from −8 down.
Assay [9] in a line: binders of probe aFST on microarray, primary screen, stem cell growth factor project, biochemical, small-molecule microarray, fluorescence 635/667 (AID 1086).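 Also: score merges 667 nm fluorescence with signal-to-noise of each printed compound spot.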 The note with it: higher = more signal.
The nature of assay [10]: binders of probe aHhip on microarray, primary screen, stem cell growth factor project, biochemical, small-molecule microarray, fluorescence 635/667 (AID 1087).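 Also: score merges spot fluorescence at 667nm with spot signal to noise ratio.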 The note with it: higher = more signal.

The source made the active and inactive calls.

Neurogenic locus notch homolog protein 2 (Homo sapiens), sequence (Q04721 whole entry, looked up, canonical isoform): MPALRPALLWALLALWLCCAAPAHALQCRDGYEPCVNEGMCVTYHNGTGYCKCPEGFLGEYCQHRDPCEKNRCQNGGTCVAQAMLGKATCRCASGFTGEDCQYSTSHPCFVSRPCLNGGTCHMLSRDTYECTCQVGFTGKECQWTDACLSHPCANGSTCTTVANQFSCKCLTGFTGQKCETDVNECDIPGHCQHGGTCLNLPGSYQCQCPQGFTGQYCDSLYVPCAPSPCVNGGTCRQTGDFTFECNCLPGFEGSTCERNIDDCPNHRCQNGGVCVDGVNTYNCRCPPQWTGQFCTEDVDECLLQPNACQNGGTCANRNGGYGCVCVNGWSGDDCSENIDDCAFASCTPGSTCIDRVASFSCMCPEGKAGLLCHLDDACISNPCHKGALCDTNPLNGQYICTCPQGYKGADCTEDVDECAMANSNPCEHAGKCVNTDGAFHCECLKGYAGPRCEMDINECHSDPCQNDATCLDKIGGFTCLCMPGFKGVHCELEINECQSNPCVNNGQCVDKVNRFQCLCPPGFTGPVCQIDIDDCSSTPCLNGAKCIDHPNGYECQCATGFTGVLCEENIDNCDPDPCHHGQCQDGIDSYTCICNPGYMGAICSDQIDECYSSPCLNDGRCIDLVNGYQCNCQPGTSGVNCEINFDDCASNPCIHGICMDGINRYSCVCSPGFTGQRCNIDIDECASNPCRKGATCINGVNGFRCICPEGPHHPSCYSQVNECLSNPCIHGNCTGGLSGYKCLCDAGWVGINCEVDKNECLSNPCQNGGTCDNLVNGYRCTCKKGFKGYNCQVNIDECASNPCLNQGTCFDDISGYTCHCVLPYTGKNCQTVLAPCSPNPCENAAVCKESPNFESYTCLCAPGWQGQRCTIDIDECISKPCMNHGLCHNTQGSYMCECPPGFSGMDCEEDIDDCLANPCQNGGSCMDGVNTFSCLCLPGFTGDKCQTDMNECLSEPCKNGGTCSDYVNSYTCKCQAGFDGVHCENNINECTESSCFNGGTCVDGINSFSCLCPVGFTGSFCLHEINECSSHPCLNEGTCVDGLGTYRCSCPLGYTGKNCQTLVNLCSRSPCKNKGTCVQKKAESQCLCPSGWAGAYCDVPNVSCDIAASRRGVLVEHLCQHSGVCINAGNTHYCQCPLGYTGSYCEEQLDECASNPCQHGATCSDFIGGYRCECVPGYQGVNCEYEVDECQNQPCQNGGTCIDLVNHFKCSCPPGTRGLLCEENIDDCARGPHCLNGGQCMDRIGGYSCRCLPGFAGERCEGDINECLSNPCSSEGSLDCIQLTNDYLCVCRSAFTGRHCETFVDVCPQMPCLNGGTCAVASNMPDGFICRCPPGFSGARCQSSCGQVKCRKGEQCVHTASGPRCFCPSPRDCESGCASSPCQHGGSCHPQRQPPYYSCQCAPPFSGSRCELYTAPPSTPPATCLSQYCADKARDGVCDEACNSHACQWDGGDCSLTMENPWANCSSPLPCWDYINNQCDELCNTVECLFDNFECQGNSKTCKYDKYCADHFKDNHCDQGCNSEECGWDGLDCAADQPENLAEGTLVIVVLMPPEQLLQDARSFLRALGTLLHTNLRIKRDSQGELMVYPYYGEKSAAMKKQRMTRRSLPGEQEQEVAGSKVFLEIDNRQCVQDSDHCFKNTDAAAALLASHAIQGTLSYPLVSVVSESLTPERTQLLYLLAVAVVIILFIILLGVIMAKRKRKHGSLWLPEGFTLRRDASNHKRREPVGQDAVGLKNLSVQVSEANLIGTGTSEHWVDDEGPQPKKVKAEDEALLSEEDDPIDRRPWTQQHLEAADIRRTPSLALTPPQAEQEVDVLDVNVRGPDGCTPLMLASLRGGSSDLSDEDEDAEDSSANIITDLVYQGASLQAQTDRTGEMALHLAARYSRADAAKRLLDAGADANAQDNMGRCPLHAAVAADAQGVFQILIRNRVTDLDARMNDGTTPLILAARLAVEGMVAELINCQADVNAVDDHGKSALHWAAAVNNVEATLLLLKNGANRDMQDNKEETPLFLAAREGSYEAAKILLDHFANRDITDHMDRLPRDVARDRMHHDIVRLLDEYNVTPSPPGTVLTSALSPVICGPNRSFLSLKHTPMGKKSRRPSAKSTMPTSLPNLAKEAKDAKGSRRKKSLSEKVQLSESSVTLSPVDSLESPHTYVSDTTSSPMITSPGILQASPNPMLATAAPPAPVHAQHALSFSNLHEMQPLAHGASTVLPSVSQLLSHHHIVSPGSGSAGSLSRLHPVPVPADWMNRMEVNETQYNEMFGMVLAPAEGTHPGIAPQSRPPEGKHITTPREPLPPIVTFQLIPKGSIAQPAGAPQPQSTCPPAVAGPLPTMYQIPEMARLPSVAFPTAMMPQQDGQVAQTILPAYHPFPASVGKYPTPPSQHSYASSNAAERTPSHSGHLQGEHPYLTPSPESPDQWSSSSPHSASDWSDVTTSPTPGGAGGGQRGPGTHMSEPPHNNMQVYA

In the case of `Cc1ccc(S[C@]2(C(=O)NCC(C)C)CC(=O)N(Cc3ccccc3)[C@@H]2c2ccc(CO)cc2)cc1`, the composite z-score in assay [1] is 0.148; in assay [2], -0.674; in assay [3], -0.076; in assay [4], 0.146; in assay [5] it was -0.967; in [6], -0.431. The composite z-score is 0.221 in [7], 0.161 in assay [9] and -0.226 in assay [10]. In addition, in assay [8], the z-score is -3.05 (inactive).
On to `Cc1cc(C)c(C(O)C2C=CC3C(=O)NC(=O)C3N2Nc2ccccn2)c(C)c1` (stereo not given), for which the composite z-score in [1] is 0.36; in assay [2] it was 0.135; in [3] it was -0.0878; in assay [4], 0.0012; in [5], 0.486; in [6], 1.65. Besides, the composite z-score came to 0.986 in [7], 0.578 in assay [9] and 0.0373 in assay [10]. Further, in [8], the z-score was 1.03 (inactive).
As to `C=C(CCCC)C(=O)CC[C@@H](OC(=O)c1ccccc1-c1ccccc1C(=O)O)c1ccc(CO)o1`, the composite z-score is -0.241 in assay [1]; -0.141 in assay [2]; -0.0291 in assay [3]; 0.45 in assay [4]; 0.629 in assay [5]; 0.504 in [6]. Moreover, the composite z-score was determined as 0.989 in [7], 0.137 in assay [9] and 0.192 in [10]. In addition, in assay [8], the z-score was -0.161 (inactive).
For `O=C1C[C@@](C(=O)O)(c2ccc([N+](=O)[O-])cc2)[C@@H](c2ccc(CO)cc2I)N1C1CCCCC1`, the composite z-score in [1] is 0.0508; in assay [2] it was 0.0298; in assay [3], -0.0256; in [4], 0.798; in assay [5] it was 1.11; in [6], 1.39. In addition, the results for the composite z-score in assay [7], in [9] and in assay [10] were 0.94, 0.797 and 0.12, respectively. The z-score in [8] is -1.26 (inactive).
`C[C@H]1C2[C@H](Cc3ccccc3)NC(=O)[C@]23C(=O)N[C@H](Cc2ccccc2)C(=O)N[C@H](Cc2ccccc2)C(=O)NC/C=C/CCC/C=C/C3[C@@H]2O[C@]12C` (stereo not given in full): the composite z-score was -0.367 in [1]; 0.881 in [2]; -0.174 in assay [3]; 0.309 in [4]; -0.163 in [5]; 0.365 in assay [6]. Further, the composite z-score was 1.21 in assay [7], 0.22 in assay [9] and 0.154 in assay [10]. In addition, the z-score in assay [8] is 4.86 (inactive).
In the case of `CCCCCCC#C[Si](O[C@H](c1ccccc1)c1cn([C@H](C)c2ccccc2)nn1)(C(C)C)C(C)C`, the composite z-score is -0.0028 in assay [1]; 0.247 in assay [2]; -0.083 in [3]; 0.291 in [4]; 0.315 in assay [5]; 0.114 in [6]. The composite z-score in [7] was -0.333; in [9], -0.495; in [10], 0.0147. The z-score in assay [8] was -0.532 (inactive).
On to `C=C(C)[C@@H]1CC=C(C(O)C2C=CC3C(=O)N(Cc4ccccc4)C(=O)C3N2n2cnnc2)CC1` (stereo not given in full), for which the composite z-score in assay [1] was 0.29; in assay [2], 0.271; in [3], -0.0877; in assay [4], -0.215; in assay [5], -0.274; in [6], 0.485. Moreover, the values for the composite z-score in assay [7], in [9] and in [10] were 0.703, 0.325 and 0.208, respectively. Besides, in assay [8], the z-score was 0.225 (inactive).
As to `CC(=O)n1cc(C(O)C2C=CC3C(=O)N(c4ccccc4)C(=O)C3N2Nc2ccc(C#N)cc2)c2ccccc21` (stereo not given), the composite z-score in assay [1] is -0.0594; in assay [2], -0.234; in [3] it was 0.106; in assay [4], 0.794; in [5] it was 1.5; in [6], 1.8. For the same compound, the composite z-score in assay [7] amounted to 1.29; in [9], 0.296; in [10], 0.0373. Further, the z-score in [8] is 0.471 (inactive).
Regarding `COC(=O)c1c2oc(c1C(=O)OC)C(=O)N[C@H](Cc1ccccc1)Cn1nncc1C1(CCCCC1)NC(=O)N[C@H](CO)CC2`, the composite z-score is -0.442 in assay [1]; 0.158 in [2]; -0.0853 in assay [3]; 0.108 in assay [4]; 0.0153 in [5]; -0.0781 in assay [6]. The composite z-score is 0.646 in assay [7], 0.233 in assay [9] and -0.212 in assay [10]. The z-score in assay [8] is -1.33 (inactive).
With `COC(=O)[C@@]1(Cc2ccc(F)cc2)[C@H]2c3cc(C(=O)N4CCCC4)n(CCc4ccc(OC)c(Br)c4)c3C[C@H]2CN1C(=O)c1ccccc1`, the composite z-score in assay [1] is 0.502; in [2] it was 1.27; in [3], 0.266; in assay [4], 0.832; in [5] it was 1.83; in assay [6] it was 1.55. Moreover, the composite z-score in assay [7] stood at 1.29; in assay [9] it was 1.94; in [10], 1.68. In addition, in [8], the z-score is -0.784 (inactive).
As for `CO[C@H]1O[C@H](CO)[C@@H](OC(=O)Nc2ccc3c(c2)OCO3)[C@H](OC(=O)Nc2ccc3c(c2)OCO3)[C@H]1OC(=O)Nc1ccc2c(c1)OCO2`, the composite z-score was 0.0472 in [1]; -0.235 in assay [2]; 0.0575 in assay [3]; 0.844 in assay [4]; 1.39 in [5]; 1.83 in assay [6]. Further, the composite z-score in assay [7] is 1.25; in assay [9], 0.634; in [10], -0.0296. Further, in assay [8], the z-score is 6.05 (inactive).
Turning to `[N-]=[N+]=NCc1ccccc1C[C@]1(C(=O)NCc2ccccc2)COC(c2ccc(OCCCO)cc2)=N1`, the composite z-score in [1] was found to be 0.0555; in [2] it was 0.808; in assay [3], 0.0111; in [4], 0.157; in [5] it was 0.472; in assay [6] it was 1.17. Further, the figures for the composite z-score in assay [7], in assay [9] and in assay [10] were 0.931, 0.534 and -0.166, respectively. In addition, in [8], the z-score is -3.06 (inactive).
For `CN(C)CCCCCCNC(=O)[C@@H]1C[C@@H]2C(=O)N[C@@H](Cc3ccccc3)C(=O)N2[C@@H]1c1cccc(OCCO)c1`, the composite z-score in assay [1] is 0.0797; in assay [2] it was 1.42; in assay [3], -0.0605; in [4], 0.215; in assay [5] it was 0.0438; in assay [6] it was 1.42. Further, the composite z-score in [7] worked out at 1.33; in [9] it was 0.258; in assay [10] it was 0.241. Also, in assay [8], the z-score is 3.59 (inactive).
For the compound `CC(c1ccccc1)C(O)C1C=CC2C(=O)N(Cc3ccccc3)C(=O)C2N1n1cnnc1` (stereo not given), the composite z-score in assay [1] is -0.0479; in assay [2], 0.327; in assay [3] it was -0.0165; in assay [4], 0.351; in assay [5], 1.07; in assay [6], 0.446. The composite z-score in assay [7] was 1.01; in [9] it was 0.541; in [10], 0.0373. In assay [8], the z-score is -0.0355 (inactive).
Turning to `CN1C(=O)C2C=CC(C(O)c3ccc(Br)cc3)N(Nc3ccccc3)C2C1=O` (stereo not given), the composite z-score in [1] was 0.607; in assay [2], 1.46; in assay [3], -0.0747; in [4] it was -0.287; in assay [5], -0.468; in assay [6] it was 0.648. The composite z-score in assay [7] was 0.728; in [9], -0.118; in assay [10], -0.0346. Moreover, in [8], the z-score was 0.665 (inactive).
Take `C=CCNC(=O)[C@@H]1[C@H]2C(=O)O[C@H](c3ccccc3)[C@H](c3ccccc3)N2[C@H](c2ccccc2OCCO)[C@@]12C(=O)N(C(=O)OCCOC)c1ccc(C#CCC(C(=O)OC)C(=O)OC)cc12`: the composite z-score was 2.39 in assay [1]; 0.691 in [2]; 0.605 in assay [3]; 1.16 in [4]; 1.6 in assay [5]; 2.26 in assay [6]. For the same compound, the composite z-score amounted to 1.31 in assay [7], 3.09 in [9] and 0.856 in assay [10]. Moreover, in assay [8], the z-score was 0.847 (inactive).
